Screening results (PubChem)
ATXN viability – cell viability loss in ATXN counter-screen; S2 cells (HEK-293 line with an ATXN2-luciferase reporter) viability, CellTiter-Fluor protease fluorescence, 24 h; Potency, µM (top dose mostly 56.7 µM), actives largely listed as cytotoxic; 400,000 tested, 0.49% active; AID 651635; also: nearly all actives have a fitted effect of over 40% in size
DT40 TDP1 CPT – DT40-hTDP1 cell growth loss with CPT; 420,000 tested, 12% active; AID 686979; chicken DT40 Tdp1-/-;hTDP1 cells + 20 nM CPT, ATP luminescence, 48 h; Potency, µM (series often up to 46.2 µM), for the others: top-dose activity change, negative = growth inhibition, hits mostly inhibitors; also: % is scaled to controls: 0 for no effect and ±100 for the full control effect; nearly all actives have a fitted effect of over 55% in size
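Chicken DT40 Tdp1-/- cells stably complemented with human TDP1 were seeded at 400 cells/well in medium containing 20 nM camptothecin, exposed to pin-transferred compounds, and grown at 37 °C for at least 48 hr. Viability was read as ATP luminescence.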
HepG2 tox – counter-screen for TGF-b inhibitors: cytotoxicity in HepG2 cells | Potency, µM (top dose mostly 46.1 µM), for inactives: at the top dose activity change, negative = cytotoxicity, hits mostly cytotoxic | HepG2 CAGA-GFP viability, ATP luminescence, 18 h | 410,000 tested, 0.76% active | AID 588856
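CellTiter-Glo luminescence gave cytotoxicity after 18 hours at 37 degrees C. The cells were HepG2 CAGA-GFP in 1% FBS DMEM, stimulated with 500 pg/mL TGF-beta after compound addition. %Activity was normalised to no-cell wells (complete cell-killing) and DMSO (no toxicity), and curves were fitted and classified.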
TGFb inhibitor – inhibitors of TGF-b signaling | HepG2 CAGA-GFP TGF-b/SMAD3 reporter, GFP fluorescence, 18 h; TGF-beta stimulated, 500 pg/mL final | Potency, µM (series often up to 46.1 µM), without a hit: at the highest dose activity, negative = inhibition, usual class: inhibitors | 410,000 tested, 1.2% active | AID 588855; also: % is scaled to controls: 0 for no effect and ±100 for the full control effect; nearly all actives have a fitted effect of over 65% in size
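Inhibition of TGF-beta-driven CAGA-GFP reporter expression in HEPG2 cells is measured by cellular GFP fluorescence after 18 h stimulation with 500 pg/mL recombinant TGF-beta in 1% FBS medium at 37 degrees C.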
ATXN2 expr inh – ATXN2 expression inhibition; 360,000 tested, 0.72% active; AID 1745845; Potency, µM (titrated, usually from 57 µM), for the others: at the highest dose activity change, negative = inhibition, actives largely listed as inhibitors; HEK-293 ATXN2-luciferase reporter, luminescence, 24 h; also: % is scaled to controls: 0 for no effect and ±100 for the full control effect; nearly all actives have a fitted effect of over 55% in size
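qHTS (up to 57 uM final) was run with 24 h compound exposure of reporter cells at 37 °C. Each well was multiplexed: SteadyGlo luminescence measured ATXN2-luciferase expression after a fluorogenic Gly-Phe-AFC viability readout (25 uM final).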
TDP1 cell noCPT – qHTS for Inhibitors of human tyrosyl-DNA phosphodiesterase 1 (TDP1): qHTS in cells in absence of CPT. AID 686978, 2013. 420,000 tested, 15% active. Potency, µM (doses to about 46.2 µM), inactives show at the top dose activity change, negative = growth inhibition, most hits filed as inhibitors. DT40 Tdp1-/- hTDP1 cells, no CPT, ATP luminescence, 48 h; also: % is scaled to controls: 0 for no effect and ±100 for the full control effect; nearly all actives have a fitted effect of over 55% in size
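Growth of hTDP1-complemented DT40 Tdp1-knockout cells is measured by ATP luminescence after at least 48 hr compound exposure at 37 °C, with DMSO substituting for the 20 nM CPT used in the parallel screen.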
Active calls of the source: *; i = inactive; ? = inconclusive; · = no result given; [ ] = remark or other dose. In the library only some 17% were active in any assay of this set; here they are far more common. Calls follow the shape of the dose curve; as a rule, active = well fitted curve in the direction sought with a large enough effect; inconclusive = small, poorly fitted or top-dose-only effect, or another doubt; inactive = no such curve, though single readings can be large; an effect the other way counts as inactive or inconclusive. Potency is read from the fitted curve at half-maximal effect.

SMILES | ATXN viability | DT40 TDP1 CPT | HepG2 tox | TGFb inhibitor | ATXN2 expr inh | TDP1 cell noCPT
CC1(C(=O)NCc2cccc(Cl)c2)Cc2c(-c3ccc4c(c3)OCO4)ccnc2O1 (stereo not given) | i | 25.9µM* | -28.5% | ? | -22.4% | 16.4µM*
CC(NCCC1(Cc2ccccc2Cl)CCOC(C)(C)C1)c1cccs1 (stereo not given) | i | 23.1µM* | -37.0% | ? | -21.9% | 20.6µM*
COc1cc(N(C)C)c(OC)cc1C=O | · | 15.8µM* | 22.4% | -8.2% | · | 11.2µM*
CCN(Cc1ccncc1)C(=O)Cc1cccs1 | i | 1.7% | -20.4% | 1.8% | · | 3.2%
COc1ccccc1N=Cc1nc(-c2ccccc2)oc1OC(C)=O | ? | ? | -25.2% | -3.1% | -5.6% | ?
N#CC1=C(N)OC2=C(CCc3ccccc32)C1c1ccccc1Cl (stereo not given) | i | 4.61µM* | -102.3% | 0.0% | -36.1% | 4.61µM*
COc1cccc(CN(C)C(=O)COc2cccc3c2OC(C)(C)C3)c1OC | i | ? | -14.5% | 7.7% | -20.8% | ?
CCOC(=O)C1CCN(S(=O)(=O)c2ccc(Cl)cc2)CC1 | i | 33.1% | -0.3% | 0.0% | 13.1% | 15.6%
O=C(O)c1cc([N+](=O)[O-])ccc1NCCCc1ccccc1 | i | ? | 5.1% | -17.9% | 8.8% | ?
COC(=O)[C@@]12CCCN1[C@H](c1ccc(-c3cccc(Cl)c3)cc1)[C@H]1C(=O)N(C)C(=O)[C@H]12 | ? | 23.1µM* | -27.3% | ? | -29.1% | 9.2µM*
O=C(c1ccccc1)C(c1ccccc1)[n+]1csc2ccccc21 (stereo not given) | · | ? | 2.2% | ? | · | 11.2µM*
COc1cccc(CNS(=O)(=O)c2ccc(S(=O)(=O)N3CCCC3)cc2)c1 | i | -3.3% | -6.2% | 0.1% | -6.9% | -22.6%
CN1CCN(C(=O)C2=C[C@@H](c3ccc(C(F)(F)F)cc3)C[C@@H](OCc3ccc(CO)cc3)O2)CC1 | i | ? | -53.0% | -1.7% | -4.6% | ?
Cc1cccc(NC(=O)CSc2nc(=O)n(CCCN3CCOCC3)c3c2CCCC3)c1 | i | 0.2% | -19.6% | 0.0% | 9.0% | -1.8%
Cc1ccc(N2C(S)=C(C#N)C(=O)NC2c2ccco2)cc1 (stereo not given) | i | 23.1µM* | -31.2% | ? | -2.5% | ?
Cc1cccc(C(=O)NCC(=O)NNC(=O)c2ccccc2O)c1 | i | -3.0% | -6.4% | -2.2% | 5.3% | -15.8%
CCCn1ncc(CN2CCC(n3nccc3NC(=O)c3ccccc3OC)CC2)c1C | i | ? | 21.1% | -5.1% | -5.7% | -25.0%
COc1cccc(C(=O)Nc2nnc(-c3ccc(Cl)cc3)o2)c1 | · | 10.3µM* | -45.2% | -56.8% | ? | 10.3µM*
O=CNc1cc(-c2cccc(O)c2)cn2c(-c3ccc(F)cc3)cnc12 | ? | 18.4µM* | -19.8% | ? | ? | 20.6µM*
CC1Cc2ccccc2N1CC(=O)NCc1ccccc1Cl (stereo not given) | i | ? | 0.2% | 7.6% | -0.3% | ?
COc1cccc(/C=N/Nc2ncnc3scc(-c4ccccc4)c23)c1O | i | 1.03µM* | -2.9% | ? | 1.12µM* | 1.46µM*
CCOC(=O)C1(C)CCCN(C(=O)c2cccnc2SC)C1 (stereo not given) | i | -8.7% | -1.9% | 7.7% | 7.9% | -0.9%
O=C(Cc1cccs1)N[C@@H]1C(=O)N2C(C(=O)[O-])=C(C[n+]3ccccc3)CS[C@H]12 | · | -3.0% | · | · | · | -13.6%
Cc1nnc(-c2ccccc2)nc1N(C)C | i | 1.1% | -4.4% | -12.5% | -3.0% | -16.0%
CCOC(=O)C1(Cc2ccccc2)CCCN(C(=O)c2ccc(-n3ccnc3)cc2)C1 (stereo not given) | i | ? | -9.6% | -3.3% | 28.0% | ?
SMILES | ATXN viability | DT40 TDP1 CPT | HepG2 tox | TGFb inhibitor | ATXN2 expr inh | TDP1 cell noCPT
COc1cccc(-c2cccc(NC(=O)C3CCN(CCCn4cccn4)CC3)c2)c1 | i | -0.5% | 2.5% | 9.3% | · | ?
O=C(NCc1ccccc1)c1ccc[n+]([O-])c1 | i | 3.7% | -6.5% | 11.9% | · | -1.8%
CC(C)CC(O)(c1ccccc1)C(CN1CCOCC1)c1ccccc1 (stereo not given) | i | ? | -16.8% | 2.0% | -24.6% | 20.6µM*
Cc1ccc(C)c(OCC(O)CN2CCC(Cc3ccccc3)CC2)c1 (stereo not given) | · | 20.6µM* | -86.3% | ? | · | ?
CC1(CNC(=O)C(=O)NCC2(C)CO2)CO1 (stereo not given) | i | 0.82µM* | 9.1% | 1.2% | ? | 1.64µM*
O=C(NCc1ccccn1)C(=O)N/N=C/c1ccccc1O | i | ? | -7.9% | -11.3% | -14.0% | 23.1µM*
CCOc1ccccc1CNC(=O)c1nn(C)c2c1CS(=O)(=O)c1ccccc1-2 | i | 18.4µM* | -23.4% | -19.0% | -8.9% | ?
COc1ccccc1CNC(=O)CCC(=O)N1Cc2cccc(OC)c2Oc2ncccc21 | i | 7.2% | -21.0% | -11.5% | · | -9.8%
O=C(Nc1ccc(C(F)(F)F)cc1)C1=NN(C2CCS(=O)(=O)C2)C(=O)CC1 (stereo not given) | i | -23.1% | -11.1% | 10.1% | · | -29.7%
Cc1ccc(C)c(S(=O)(=O)N2CCN(C(=O)c3ccc(OCc4c(C)noc4C)cc3)CC2)c1 | i | ? | 14.1µM* | -20.1% | 0.0% | ?
CC(=O)Nc1ccc(Nc2nc(-c3cc4ccccc4oc3=O)cs2)cc1 | i | 8.2µM* | -6.8% | 1.8% | -4.6% | 18.4µM*
Cc1cc(S(=O)(=O)NC2CCN(Cc3ccccc3)CC2)c(C)cc1Cl | i | ? | -61.9% | ? | -8.7% | ?
CN(C)S(=O)(=O)c1ccc(N2CCCC2)c(C(=O)NCC(=O)Nc2ccc(F)c(F)c2)c1 | i | -18.8% | 3.6% | -10.3% | 10.9% | -27.3%
CN1CCCN(S(=O)(=O)c2ccc(Cl)c(Cl)c2)CC1 | ? | -20.4% | -7.9% | -1.1% | 1.8%[11.3 µM] | -7.9%
O=C(CNc1ccc(C(F)(F)F)cc1)Nc1cccc(S(=O)(=O)N2CCCCC2)c1 | ? | ? | -52.8% | ? | · | 16.4µM*
COc1ccc(/C=N/Nc2nccnc2Cl)c(OC)c1 | i | 5.0% | -41.3% | 20.4% | 37.5% | -13.7%
COc1ccc(CCC(C)NCc2ccccc2OC)cc1 (stereo not given) | i | 25.9µM* | -29.8% | -12.9% | -15.3% | ?
O=C(c1cccc2c1C(=O)N(Cc1cccnc1)C2)N1CCN(c2ccccc2)CC1 | i | -7.0% | -14.7% | -7.7% | -14.2% | 3.9%
Cc1nc(C(F)(F)F)ccc1C(=O)N1CCCC(C)(C(=O)O)C1 (stereo not given) | i | -2.3% | -7.8% | 6.6% | -1.4% | -9.5%
O=C(O)CCCN1C(=O)/C(=C\C(Cl)=C\c2ccccc2)SC1=S | ? | 18.4µM* | -22.6% | ? | ? | 20.6µM*
